Data: PubChem BioAssay (Tox21)
Records with an inconclusive call do not appear. Where a call stands in place of a potency, no number is given. Activity calls are given as the source filed them. Calls follow the shape of the dose curve; as a rule, active = well fitted cell-killing curve with a large enough effect in the repeat runs; inconclusive = weak or mixed curves, or effect the other way; inactive = flat fitted curve, though single readings scatter.

assay: cAMP Responsive Elements (CRE) small molecule agonists, cell-based qHTS assay: qHTS cell viability counter screen (AID 2060914); conditions: CRE-bla HEK293T viability, CellTiter-Glo luminescence, 5 h; series mostly up to 92.4 µM;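 also: viability read after 3 h of compound exposure; nearly all actives have a fitted effect of over 50% in size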
Text: National Center for Advancing Translational Sciences [NCATS]
Division of Preclinical Innovation [DPI]
U.S. Environmental Protection Agency [EPA]
National Institutes of Environmental Health Sciences [NIEHS]
National Toxicology Program [NTP]
U.S. Food and Drug Administration [FDA]
CREB (cyclic-AMP Responsive Element Binding Protein) is a cellular transcription factor. It binds to certain DNA sequences called cAMP Responsive Elements (CRE) and regulates the transcription of the genes. […] This cell line can be used to find agonists/antagonists of the cyclic AMP signaling pathway. The activation of the report gene under culture conditions can be detected by fluorescence intensity. This cell line has been used to screen the Tox21 10K compound library to identify agonists that induce oxidative stress. The cytotoxicity of the Tox21 compound library against the CRE-bla cell line was tested in parallel by measuring the cell viability using CellTiter-Glo assay (Promega, Madison, WI) in the same wells.
Tox21 Assay Protocol Summary:
CRE-bla Hek 293T cells were suspended in assay medium (DMEM containing 10% dialyzed FBS, 0.1 mM NEAA, 1 mM sodium pyruvate and 25 mM HEPES) and dispensed at 2,000 cells/5 uL /well into 1536-well black wall/clear bottom plates using a Multidrop Combi (ThermoFisher Scientific, Waltham, MA) dispenser. After the assay plates were incubated at 37 C/5% CO2 for 18 hrs, 23 nL of compounds dissolved in DMSO, positive controls or DMSO only was transferred to the assay plate by a pintool workstation (Kalypsys, San Diego, CA). After the plates were incubated at 37 C/5% CO2 for 3 hrs, 1 uL of LiveBLAzer B/G FRET substrate (Invitrogen, Carlsbad, CA) was added to each well using Bioraptr Flying Reagent Dispenser (FRD, Aurora Discovery, San Diego, CA). The plates were incubated at room temperature for 2 h, then fluorescence intensities were measured using an Envision plate reader (PerkinElmer, Shelton, CT) at Excitation 405nm, Emission 460nm and 530nm. The % activity was determined from the ratio of 460nm/530nm. For cell viability readout that measures cytotoxicity, 4 uL /well of CellTiter-Glo reagent was added into the assay plates using Bioraptr FRD. After 30 min incubation at room temperature, the luminescence intensity in the assay plates was measured using a ViewLux (PerkinElmer, Shelton, CT) plate reader.
Potency is read from the fitted curve at half-maximal effect.

SMILES | Potency
FC(F)OC(F)(F)C(F)Cl (stereo not given) | inactive
CCS(=O)(=O)CCSP(=O)(OC)OC | inactive
Cc1cc(C(F)(C(F)(F)F)C(F)(F)F)ccc1NC(=O)c1cccc(I)c1C(=O)NC(C)(C)CS(C)(=O)=O | inactive
Oc1c(Cl)c(Cl)cc(Cl)c1Cl | inactive
COS(=O)(=O)c1ccc(C)cc1 | inactive
C[C@]12Cc3nonc3C[C@@H]1CC[C@@H]1[C@@H]2CC[C@@]2(C)[C@H]1CC[C@]2(C)O | 29.8 µM (active)
COc1ccc(C(O)(c2cncnc2)C2CC2)cc1 (stereo not given) | inactive
NC(=O)c1cc([N+](=O)[O-])cc([N+](=O)[O-])c1 | inactive
Cc1ccccc1O | inactive
CN1C(=O)CN=C(c2ccccc2)c2cc(Cl)ccc21 | inactive
CC(C)c1ccc(CO)cc1 | inactive
[O-][Br+2]([O-])O | inactive
O=[N+]([O-])c1cccc(CCl)c1 | inactive
CCCOCC(=Nc1ccc(Cl)cc1C(F)(F)F)n1ccnc1 | inactive
COP(=O)(OC)SCn1c(=O)oc2cc(Cl)cnc21 | inactive
Nc1ccc(-c2ccccc2)cc1 | inactive
CCCCc1c(C)nc(NCC)nc1OS(=O)(=O)N(C)C | inactive
[Cl-].[Cl-].[Cl-].[Fe+3] | inactive
CCCCCCCCSC(=O)Oc1cc(Cl)nnc1-c1ccccc1 | inactive
N#CC(CCc1ccc(Cl)cc1)(Cn1cncn1)c1ccccc1 (stereo not given) | inactive

SMILES | Potency
O=c1oc2ccccc2c(O)c1C1CCCc2ccccc21 (stereo not given) | inactive
COC(=O)c1sccc1S(=O)(=O)NC(=O)Nc1nc(C)nc(OC)n1 | inactive
CN(C)c1ccc(N=O)cc1 | inactive
CCCCC#N | inactive
O=S(=O)(Cl)c1ccccc1 | inactive
CC(Cc1ccccc1)NCCn1cnc2c1c(=O)n(C)c(=O)n2C (stereo not given) | inactive
CCCCON=O | inactive
CC[C@H](C)[C@H]1O[C@]2(C=C[C@@H]1C)C[C@@H]1C[C@@H](C/C=C(\C)[C@@H](O[C@H]3C[C@H](OC)[C@@H](O[C@H]4C[C@H](OC)[C@@H](NC)[C@H](C)O4)[C@H](C)O3)[C@@H](C)/C=C/C=C3\CO[C@@H]4[C@H](O)C(C)=C[C@@H](C(=O)O1)[C@]34O)O2 | 19.3 µM (active)
Nc1c(Cl)c(Cl)nc(C(=O)O)c1Cl | inactive
ClCc1ccc(Cl)cc1Cl | inactive
N#CCCO | inactive
Cc1nnc(-c2ccccc2)c(=O)n1N | inactive
O=C=Nc1ccc(Cl)cc1 | inactive
CCN | inactive
CCOC(=O)CBr | inactive
CCCN(CCC)c1c([N+](=O)[O-])cc(C(C)C)cc1[N+](=O)[O-] | inactive
ClCCCCl | inactive
Nc1nc(N)nc(N)n1 | inactive
CC(C)(C)OC(=O)c1ncn2c1[C@@H]1CCCN1C(=O)c1c(Br)cccc1-2 | inactive
CC1(C)C(C=C(Cl)Cl)C1C(=O)OC(C#N)c1cccc(Oc2ccccc2)c1 (stereo not given) | inactive
